# Source: PubChem BioAssay (Tox21)
# Values joined by “and” are separate entries in the source; they are usually repeats but may differ in a detail not shown here. Equal entries are not always repeated. Inconclusive results are not listed. A call without a number means that no potency is given here. More than one record can exist for a structure, and the calls need not agree. Active and inactive are the calls of the source. Unless noted, the call rests on the fitted dose curve; in most records, active means well fitted curve in the direction sought with a large enough effect in the repeat runs; inconclusive means weak or mixed curves; inactive means no such curve, though single readings can be large; an effect the other way counts as inactive or inconclusive.
# Experiments:
# [1] = A CellTox Green Cytotoxicity Assay to monitor cytotoxicity in HepG2 cells - 0 hour (AID 1224882); further: nearly all actives have a fitted effect of over 35% in size
# How it was run: (§1)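 Measurements at 0, 8, 16, 24, 32 and 40 h of treatment captured CellTox Green fluorescence in HepG2 cells that had been co-plated with reagent and preincubated 5 h at 37 C/5% CO2.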
# [2] = A CellTox Green Cytotoxicity Assay to monitor cytotoxicity in HepG2 cells - 32 hour (AID 1224883); further: nearly all actives have a fitted effect of over 50% in size; further: potency means the concentration at half of the fitted maximal effect
# How it was run: as §1
# [3] = A CellTox Green Cytotoxicity Assay to monitor cytotoxicity in HEK293 cells - 8 hour (AID 1224884); further: nearly all actives have a fitted effect of over 35% in size; further: potency means the concentration at half of the fitted maximal effect
# How it was run: (§2)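 Tox21 screen in HEK293: membrane-impermeant cyanine dye fluoresces on binding dead-cell DNA; compound pinned 5 h post-seeding, plates held at 37 C, signal read repeatedly through 40 h.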
# [4] = A CellTox Green Cytotoxicity Assay to monitor cytotoxicity in HEK293 cells - 16 hour (AID 1224888); further: nearly all actives have a fitted effect of over 35% in size; further: potency means the concentration at half of the fitted maximal effect
# How it was run: as §2
# [5] = qHTS RealTime-Glo MT Cell Viability Assay in HepG2 cells - 0 hour (AID 1224889); further: nearly all actives have a fitted effect of over 50% in size; further: potency means the concentration at half of the fitted maximal effect
# How it was run: (§3)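 Real-time, nonlytic viability: 600 HepG2 cells/well mixed with NanoLuc enzyme plus prosubstrate; 5 h settle, compound (DMSO) added by pintool; luminescence monitored over 40 h at 37 C.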
# [6] = A CellTox Green Cytotoxicity Assay to monitor cytotoxicity in HepG2 cells - 8 hour (AID 1224890); further: nearly all actives have a fitted effect of over 45% in size; further: potency means the concentration at half of the fitted maximal effect
# How it was run: as §1
# [7] = target: Estrogen receptor (Homo sapiens) (UniProt P03372); assay: qHTS assay to identify small molecule antagonists of the estrogen receptor alpha (ER-alpha) signaling pathway using the BG1 cell line in the presence of 0.1 nM 17-beta-estradiol (AID 1259244); further: nearly all actives have a fitted effect of over 50% in size; further: potency means the concentration at half of the fitted maximal effect
# How it was run: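 Compounds were tested against 0.1 nM (final) 17beta-estradiol in VM7Luc4E2 cells, which express full-length ER-alpha and an ERE-luciferase reporter; luminescence was recorded following 22 h exposure.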
# [8] = qHTS assay to identify small molecule phospholipidosis (PLD) inducers (AID 1259344; active means well fitted curve in the direction sought with a large enough effect; an effect the other way counts as inactive or inconclusive)
# How it was run: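 Cells (HepG2, 900 per well) attach for 4 h, receive LipidTOX Red and compound together, incubate 24 h at 37 C, are fixed 30 min with paraformaldehyde/Hoechst, then imaged at one site per well.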
# [9] = qHTS assay to identify small molecule HDAC inhibitors (AID 1259364);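 further: wild-type HCT-116 cells with endogenous class I/II HDAC activity; top concentration of the series differs between compounds; nearly all actives have a fitted effect of over 45% in size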
# How it was run: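 Screening used wild-type human colon HCT-116 cells incubated overnight, dosed with compounds for 2 hours, and assayed with a homogeneous luminogenic HDAC I/II reagent for 30 minutes at room temperature.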
# [10] = qHTS assay to identify small molecule HDAC inhibitors - cell viability counter screen (AID 1259365); further: nearly all actives have a fitted effect of over 50% in size; further: potency means the concentration at half of the fitted maximal effect
# How it was run: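 CellTiter-Glo luminescence (30 min, room temperature) reported viability after a 2 h compound exposure at 37 C. Cells: wild-type HCT-116, 1,500 per well, seeded the night before.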
# [11] = qHTS assay to identify small molecule agonists of the sonic hedgehog signaling (Shh) pathway - cell viability counter screen (AID 1259366); further: nearly all actives have a fitted effect of over 50% in size; further: potency means the concentration at half of the fitted maximal effect
# How it was run: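 Cytotoxicity counter screen: CellTiter-Fluor reagent added after 23 h compound exposure, then 1 h at 37C and fluorescence read. Cells were 3T3 Gli1-Luc, seeded 2,000 per well and dosed 4 h post-plating.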
# [12] = qHTS assay to identify small molecule agonists of the sonic hedgehog signaling (Shh) pathway (AID 1259368; calls by dose curve;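 further: NIH/3T3-derived 3T3Gli1-Luc cells carrying a stable Gli1-driven firefly luciferase reporter; series mostly up to about 92 µM; nearly all actives have a fitted effect of over 15% in size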)
# How it was run: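 Hedgehog pathway agonism scored by increased firefly luciferase luminescence in 3T3Gli1-Luc cells treated 24 hr at 37 C; detection used a 30 min room-temperature reagent incubation.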
# [13] = qHTS assay to identify small molecule antagonists of the sonic hedgehog signaling (Shh) pathway (AID 1259369; calls by dose curve; further: nearly all actives have a fitted effect of over 45% in size; further: potency means the concentration at half of the fitted maximal effect)
# How it was run: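 NIH/3T3 stable Gli1-Luc clone, 2,000 cells/well, 4hr settle; cpd + conditioned medium 24hr; Luc reagent 30min RT; luminescence.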
# [14] = qHTS assay to identify small molecule antagonists of the estrogen receptor alpha (ER-alpha) signaling pathway using the BG1 cell line in the presence of 0.1 nM 17-beta-estradiol - cell viability counter screen (AID 1259241); further: nearly all actives have a fitted effect of over 40% in size; further: potency means the concentration at half of the fitted maximal effect
# How it was run: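 Cytotoxicity counter-screen: live-cell protease activity measured by fluorescence (30 min reagent step) in the same wells. Cells were VM7Luc4E2 with endogenous ER-alpha and ERE-driven luciferase, treated 22 hr at 37C alongside 0.1 nM 17beta-estradiol final.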
# [15] = qHTS assay to identify small molecule antagonists of the sonic hedgehog signaling (Shh) pathway - cell viability counter screen (AID 1259367); further: nearly all actives have a fitted effect of over 55% in size; further: potency means the concentration at half of the fitted maximal effect
# How it was run: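 Cytotoxicity was assessed in parallel with Shh reporter activity by measuring live-cell protease fluorescence (CellTiter-Fluor) in NIH/3T3 cells stably carrying Gli1-Luc, treated with compound under conditioned medium stimulation for 23 hr plus 1 hr reagent incubation.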
# [16] = qHTS RealTime-Glo MT Cell Viability Assay in HEK293 cells - 8 hour (AID 1224887); further: nearly all actives have a fitted effect of over 50% in size; further: potency means the concentration at half of the fitted maximal effect
# How it was run: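 HEK293 + NanoLuc + prosubstrate, 600 cells/well; 5 h, 37 C/5% CO2; compound 23 nL in DMSO by pintool; 37 C; luminescence read at 0, 8, 16, 24, 32 and 40 h time points.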
# [17] = qHTS RealTime-Glo MT Cell Viability Assay in HepG2 cells - 16 hour (AID 1224885); further: nearly all actives have a fitted effect of over 50% in size; further: potency means the concentration at half of the fitted maximal effect
# How it was run: as §3
# [18] = qHTS assay to identify small molecule antagonists of the androgen receptor (AR) signaling pathway using the MDA cell line in the presence of 0.5 nM R1881 - cell viability counter screen (AID 1259242); further: nearly all actives have a fitted effect of over 45% in size; further: potency means the concentration at half of the fitted maximal effect
# How it was run: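 Concentration-response screen of compounds for toxicity in MDA-kb2 reporter cells: 16 hr at 37C with 0.5 nM R1881, endpoint live-cell protease fluorescence measured in the reporter wells.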
# [19] = target: Androgen receptor (Homo sapiens) (UniProt P10275); assay: qHTS assay to identify small molecule antagonists of the androgen receptor (AR) signaling pathway using the MDA cell line in the presence of 0.5 nM R1881 (AID 1259243); further: nearly all actives have a fitted effect of over 50% in size; further: potency means the concentration at half of the fitted maximal effect
# How it was run: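 With R1881 held at 0.5 nM (final), compound effects on MMTV-luciferase expression in MDA-kb2 cells were scored by luminescence after a 16 hr, 37C incubation.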
# [20] = qHTS RealTime-Glo MT Cell Viability Assay in HEK293 cells - 24 hour (AID 1224886); further: nearly all actives have a fitted effect of over 50% in size; further: potency means the concentration at half of the fitted maximal effect
# How it was run: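 Cells + reagent dispensed (600 cells/well, HEK293) → 5 h at 37 C/5% CO2 → 23 nL compound in DMSO pinned → 40 h at 37 C → luminescence read at 0, 8, 16, 24, 32, 40 h.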
# Sequence of Estrogen receptor (Homo sapiens) (P03372 whole entry, looked up): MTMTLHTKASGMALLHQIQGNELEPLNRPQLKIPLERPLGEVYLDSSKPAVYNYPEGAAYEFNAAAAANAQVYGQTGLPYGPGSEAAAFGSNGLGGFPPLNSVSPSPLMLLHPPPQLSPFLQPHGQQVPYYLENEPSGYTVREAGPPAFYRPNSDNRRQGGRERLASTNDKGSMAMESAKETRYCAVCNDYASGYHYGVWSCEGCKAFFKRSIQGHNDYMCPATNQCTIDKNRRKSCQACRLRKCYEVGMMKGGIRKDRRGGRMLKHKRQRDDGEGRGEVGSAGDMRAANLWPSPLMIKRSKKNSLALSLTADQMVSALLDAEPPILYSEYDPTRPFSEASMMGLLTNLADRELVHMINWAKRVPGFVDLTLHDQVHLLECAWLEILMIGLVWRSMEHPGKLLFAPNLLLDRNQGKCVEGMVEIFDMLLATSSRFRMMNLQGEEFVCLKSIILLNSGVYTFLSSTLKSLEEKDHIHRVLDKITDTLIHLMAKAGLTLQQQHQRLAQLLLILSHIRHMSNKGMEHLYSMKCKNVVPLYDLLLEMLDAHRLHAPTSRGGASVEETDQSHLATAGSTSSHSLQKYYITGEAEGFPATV
# Sequence of Androgen receptor (Homo sapiens) (P10275 whole entry, looked up): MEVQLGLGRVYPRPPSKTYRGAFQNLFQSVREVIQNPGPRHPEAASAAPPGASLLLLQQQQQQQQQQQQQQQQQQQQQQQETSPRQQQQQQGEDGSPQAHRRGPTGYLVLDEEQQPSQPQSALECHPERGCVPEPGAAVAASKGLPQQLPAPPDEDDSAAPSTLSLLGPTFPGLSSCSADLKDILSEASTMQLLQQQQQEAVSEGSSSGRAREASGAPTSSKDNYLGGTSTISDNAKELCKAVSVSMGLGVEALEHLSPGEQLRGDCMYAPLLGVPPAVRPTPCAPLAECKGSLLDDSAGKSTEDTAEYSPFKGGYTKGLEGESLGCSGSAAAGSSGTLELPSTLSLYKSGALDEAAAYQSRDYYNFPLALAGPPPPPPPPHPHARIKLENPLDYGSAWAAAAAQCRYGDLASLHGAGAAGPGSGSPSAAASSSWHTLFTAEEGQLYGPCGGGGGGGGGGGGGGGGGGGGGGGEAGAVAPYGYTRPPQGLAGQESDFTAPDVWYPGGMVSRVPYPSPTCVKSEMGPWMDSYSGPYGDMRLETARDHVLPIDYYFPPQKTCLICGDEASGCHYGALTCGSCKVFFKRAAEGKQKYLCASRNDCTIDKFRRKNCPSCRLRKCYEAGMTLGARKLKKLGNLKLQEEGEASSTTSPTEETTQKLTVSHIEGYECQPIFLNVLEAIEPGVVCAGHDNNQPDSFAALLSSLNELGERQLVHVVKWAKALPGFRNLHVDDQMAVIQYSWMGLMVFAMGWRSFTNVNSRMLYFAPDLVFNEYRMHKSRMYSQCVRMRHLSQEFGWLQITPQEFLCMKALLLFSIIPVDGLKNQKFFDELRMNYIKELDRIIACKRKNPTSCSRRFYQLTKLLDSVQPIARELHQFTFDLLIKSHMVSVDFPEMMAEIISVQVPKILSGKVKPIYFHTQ
SMILES,Potency [1],Potency [2],Potency [3],Potency [4],Potency [5],Potency [6],Potency [7],Potency [8],Potency [9],Potency [10],Potency [11],Potency [12],Potency [13],Potency [14],Potency [15],Potency [16],Potency [17],Potency [18],Potency [19],Potency [20]
CCC1=C[C@@H]2CN(C1)Cc1c([nH]c3ccccc13)[C@@](C(=O)OC)(c1cc3c(cc1OC)N(C)[C@H]1[C@@](O)(C(=O)OC)[C@H](OC(C)=O)[C@]4(CC)C=CCN5CC[C@]31[C@@H]54)C2,inactive,inactive,inactive,inactive,inactive,inactive,21.1 µM (active),inactive,inactive,inactive,11.9 µM (active),inactive,0.0042 µM (active),–,–,–,–,–,–,–
Nc1ccccc1O,inactive,inactive,inactive,–,inactive,inactive,30.2 µM (active),–,–,inactive,–,inactive,6.77 µM (active),53.8 µM (active),19.1 µM (active),–,–,–,–,–
CC[C@H]1O[C@]2(CC[C@@H]1C)C[C@@H]1C[C@@H](C/C=C(\C)C[C@@H](C)/C=C/C=C3\CO[C@@H]4[C@H](O)C(C)=C[C@@H](C(=O)O1)[C@]34O)O2,inactive,27.3 µM (active),inactive,–,inactive,48.5 µM (active),–,–,inactive,inactive,–,inactive,–,inactive,inactive,43.3 µM (active),–,–,–,–
CCCCCCCCOC(=O)c1ccc(O)cc1,inactive,inactive and 43.6 µM (active),–,48.8 µM (active) and 49 µM (active),inactive,inactive,inactive,–,inactive,inactive,inactive,–,–,inactive,inactive,43.5 µM (active),inactive,–,–,–
C[C@@H](NCCCc1cccc(C(F)(F)F)c1)c1cccc2ccccc12,inactive,15.1 µM (active),–,23.9 µM (active),–,21.3 µM (active),–,inactive,inactive,inactive,–,inactive,–,inactive,–,23.9 µM (active),–,23.7 µM (active),18.8 µM (active),–
O=c1[nH]sc2ccccc12,inactive,34.7 µM (active),–,–,–,49 µM (active),54.5 µM (active),–,–,inactive,13.7 µM (active),inactive,0.969 µM (active),61.1 µM (active),17.2 µM (active),49 µM (active),21.9 µM (active),–,–,38.9 µM (active)
CCC(C)Nc1ccc(NC(C)CC)cc1 (configuration not stated),inactive,19.9 µM (active),–,–,–,–,2.48 µM (active),–,inactive,24.8 µM (active),11.1 µM (active),–,–,9.88 µM (active),19.7 µM (active),4.99 µM (active),17.7 µM (active),24.8 µM (active),1.57 µM (active),4.45 µM (active)
CCCN(CCC)c1c([N+](=O)[O-])cc(C(F)(F)F)c(N)c1[N+](=O)[O-],inactive,54.8 µM (active),–,–,inactive,–,54.3 µM (active),–,inactive,–,48.4 µM (active),–,21.6 µM (active),60.9 µM (active),60.9 µM (active),9.75 µM (active),48.9 µM (active),60.9 µM (active),–,19.4 µM (active)
C[C@H](CCC(=O)O)[C@H]1CC[C@H]2[C@@H]3CC[C@@H]4C[C@H](O)CC[C@]4(C)[C@H]3CC[C@]12C,inactive,–,inactive,inactive,inactive,inactive,inactive,–,inactive,inactive,inactive,inactive,–,inactive,inactive,inactive,inactive,inactive,–,inactive
Nc1c(Cl)cc(Cl)cc1Cl,inactive,–,21.6 µM (active),21.6 µM (active),inactive,inactive,–,–,inactive,inactive,inactive,inactive,inactive,inactive,inactive,–,inactive,inactive,–,inactive
Fc1ccc(C(c2ccc(F)cc2)N2CCN(C/C=C/c3ccccc3)CC2)cc1,inactive,inactive,–,inactive,inactive,inactive,inactive,–,inactive,–,inactive,inactive,inactive,inactive,inactive,–,–,–,–,–
NC(=O)N1C(=O)C(C(=O)c2cc(Cl)cs2)c2cc(F)c(Cl)cc21 (configuration not stated),inactive,–,inactive,inactive,–,inactive,–,–,inactive,inactive,27.3 µM (active),inactive,6.86 µM (active),–,27.3 µM (active),inactive,inactive,–,inactive,inactive
CS(=O)(=O)CCNCc1ccc(-c2ccc3ncnc(Nc4ccc(OCc5cccc(F)c5)c(Cl)c4)c3c2)o1,inactive,–,inactive,inactive,8.49 µM (active),inactive,29.8 µM (active),inactive,inactive,inactive,–,–,–,–,inactive,21.3 µM (active),21.3 µM (active),–,13.3 µM (active),21.3 µM (active)
Cc1[nH]cnc1C[C@H]1CCc2c(C)c3ccccc3n2C1=O,inactive,38 µM (active),–,inactive,inactive,–,–,–,inactive,inactive,–,inactive,18.9 µM (active),inactive,–,–,–,–,–,33.8 µM (active)
CC/C(=C(\c1ccc(O)cc1)c1ccc(OCCN(C)C)cc1)c1ccccc1,inactive,49.1 µM (active),–,55.1 µM (active),–,–,–,–,inactive,–,21.7 µM (active),inactive,9.71 µM (active),–,30.7 µM (active),27.6 µM (active),61.8 µM (active),–,61.3 µM (active),21.9 µM (active)
